In test [1] the target is Retinoic acid receptor RXR-alpha (Homo sapiens) (UniProt P19793). Briefly: qHTS assay to identify small molecule agonists of the RXR signaling pathway (AID 1159527; calls by dose curve; note: nearly all actives have a fitted effect of over 35% in size; note: potency is the fitted concentration of half-maximal effect). In a few lines: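 16 hr incubation of compound-treated RXR-alpha-UAS-bla HEK 293T cells (2% charcoal-stripped FBS, 37 C) preceded a 2 hr room-temperature LiveBLAzer FRET substrate step and blue/green fluorescence measurement.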
Retinoic acid receptor RXR-alpha (Homo sapiens), sequence (P19793 whole entry, looked up): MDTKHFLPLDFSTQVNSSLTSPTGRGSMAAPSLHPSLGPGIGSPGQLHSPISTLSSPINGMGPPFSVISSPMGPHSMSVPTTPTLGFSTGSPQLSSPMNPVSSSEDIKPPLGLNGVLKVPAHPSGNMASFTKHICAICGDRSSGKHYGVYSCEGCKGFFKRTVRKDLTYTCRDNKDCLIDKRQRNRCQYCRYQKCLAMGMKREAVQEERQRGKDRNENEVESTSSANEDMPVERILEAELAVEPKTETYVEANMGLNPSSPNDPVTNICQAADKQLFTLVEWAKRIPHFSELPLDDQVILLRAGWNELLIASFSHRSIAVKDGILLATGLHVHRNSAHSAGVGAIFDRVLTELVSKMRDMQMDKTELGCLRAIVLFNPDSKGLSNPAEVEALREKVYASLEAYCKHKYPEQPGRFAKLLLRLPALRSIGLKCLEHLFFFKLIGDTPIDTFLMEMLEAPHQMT
In general terms: In qHTS, concentration-response curves come from the screen itself.

The nature of test [2]: qHTS assay to identify small molecule agonists of the RXR signaling pathway - cell viability counter screen (AID 1159529).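 Note: HEK 293T cells carrying an RXR-alpha UAS beta-lactamase reporter; series mostly up to about 77 µM; nearly all actives have a fitted effect of over 50% in size.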 The gist of the method: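 In this parallel viability measure, GeneBLAzer RXR-alpha HEK 293T cells (2% charcoal-stripped FBS) were given a 5 hr preincubation, treated with compounds 16 hr at 37 C, and read by CellTiter-Glo luminescence.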
The nature of test [3]: qHTS assay to identify small molecule antagonists of the retinoid acid receptor (RAR) signaling pathway - cell viability counter screen (AID 1159551). Note: nearly all actives have a fitted effect of over 35% in size. The gist of the method: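 In this counter screen, the RARE-luciferase line C3RL4 was exposed for 6 h at 37 C and 5% CO2 to compounds with retinol at 1 uM final. Cellular ATP, read by luminescence, served as the viability measure.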

Test [4] can be described thus: qHTS assay to identify small molecule agonists of the retinoic acid receptor (RAR) signaling pathway (AID 1159553). The gist of the method:
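In this cell-based screen, 1,000 C3RL4 cells per well were cultured overnight, dosed with test chemicals in DMSO for 6 hr, and assessed for RARE luciferase luminescence.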

Test [5] in a line: qHTS assay to identify small molecule antagonists of the estrogen related receptor (ERR) signaling pathway from Tox21 library - cell viability counter screen (AID 1224834). Note: nearly all actives have a fitted effect of over 30% in size. In a few lines: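 Counter screen run in ERR cells (2,000 cells/well): cells pre-incubated 6 h, then treated with compounds for 17.5 h at 37 C. Fluorescence was read 30 min after CellTiter-Fluor addition.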

Test [6] has as its target Luciferin 4-monooxygenase (Photinus pyralis) (UniProt P08659). Briefly: qHTS assay to identify small molecule inhibitors of firefly luciferase (AID 1224835). Note: nearly all actives have a fitted effect of over 25% in size. Note: potency is the fitted concentration of half-maximal effect. In a few lines:
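Inhibition of purified Photinus luciferase is measured by luminescence. Substrate levels (D-luciferin, ATP) sit at their KM values. Each compound is tested in a concentration series.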

The nature of test [7]: qHTS assay to identify small molecule agonists of the constitutive androstane receptor (CAR) signaling pathway - cell viability counter screen (AID 1224836). Note: series mostly up to about 92 µM; nearly all actives have a fitted effect of over 45% in size. The gist of the method: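 Using CellTiter-Fluor, viability of HepG2 cells harbouring hCAR and CYP2B6-2.2kb was measured following 23 h incubation with a 15-concentration compound series plus PK11195 (0.75 uM final).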

The nature of test [8]: qHTS assay to identify small molecule antagonists of the constitutive androstane receptor (CAR) signaling pathway - cell viability counter screen (AID 1224837). Note: series mostly up to about 92 µM; nearly all actives have a fitted effect of over 45% in size. In a few lines: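 CITCO at 50 nM final was added alongside compounds (15 concentrations) to double-stable hCAR/CYP2B6-2.2kb HepG2 cells. Following 23 hr at 37 C, cell viability was quantified by CellTiter-Fluor fluorescence intensity.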

A short description of test [9]: qHTS assay to identify small molecule antagonists of the estrogen related receptor signaling pathway with the pleiotropic PPARgamma coactivator (PGC) from Tox21 10K library - cell viability counter screen (AID 1224840; active = well fitted cell-killing curve with a large enough effect in the repeat runs, not every such curve was filed as active; note: nearly all actives have a fitted effect of over 40% in size). In a few lines: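 Readout: fluorescence intensity from CellTiter-Fluor after 30 min at 37 C/5% CO2. Preceded by 17.5 h treatment of PGC/ERR cells with DMSO-dissolved compounds, added 6 h post-seeding.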

Test [10] deals with Thyrotropin receptor (Homo sapiens) (UniProt P16473). The experiment in a line: qHTS assay to identify small molecule agonists of the thyroid stimulating hormone receptor (TSHR) signaling pathway (AID 1224843; calls by dose curve; note: nearly all actives have a fitted effect of over 45% in size; note: potency is the fitted concentration of half-maximal effect). In a few lines: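 Agonist activity read as cAMP rise via d2/cryptate HTRF competition, 1 h room-temperature detection, in HEK293 cells expressing TSHR. Fifteen-point titrations, each run in triplicate, with a 30 min room-temperature incubation beforehand.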
Thyrotropin receptor (Homo sapiens), sequence (P16473 whole entry, looked up): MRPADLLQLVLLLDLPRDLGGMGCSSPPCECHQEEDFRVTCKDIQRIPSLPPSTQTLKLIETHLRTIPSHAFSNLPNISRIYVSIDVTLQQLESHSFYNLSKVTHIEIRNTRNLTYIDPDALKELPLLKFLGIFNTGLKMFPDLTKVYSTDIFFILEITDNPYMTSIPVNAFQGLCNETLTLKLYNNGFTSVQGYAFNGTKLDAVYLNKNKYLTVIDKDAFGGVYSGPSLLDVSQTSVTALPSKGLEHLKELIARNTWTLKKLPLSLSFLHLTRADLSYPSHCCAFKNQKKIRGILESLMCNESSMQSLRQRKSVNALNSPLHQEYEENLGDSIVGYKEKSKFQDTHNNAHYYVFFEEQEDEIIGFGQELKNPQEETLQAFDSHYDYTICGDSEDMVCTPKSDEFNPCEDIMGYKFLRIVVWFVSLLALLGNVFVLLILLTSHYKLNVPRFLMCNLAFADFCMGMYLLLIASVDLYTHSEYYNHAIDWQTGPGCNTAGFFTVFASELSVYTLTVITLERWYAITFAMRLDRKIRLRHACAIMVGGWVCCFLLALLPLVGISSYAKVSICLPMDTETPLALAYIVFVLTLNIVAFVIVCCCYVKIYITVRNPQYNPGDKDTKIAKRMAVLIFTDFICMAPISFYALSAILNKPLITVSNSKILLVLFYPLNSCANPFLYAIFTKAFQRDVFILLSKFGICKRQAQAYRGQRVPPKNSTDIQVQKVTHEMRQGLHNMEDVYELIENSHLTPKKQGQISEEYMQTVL

Test [11] in a line: qHTS assay to identify small molecule agonists of the hypoxia (HIF-1) signaling pathway - cell viability counter screen (AID 1224844; calls by dose curve; note: nearly all actives have a fitted effect of over 50% in size). The gist of the method:
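In this counter screen, HRE-bla ME-180 cell viability after 17 hrs of compound exposure at 37C was read by CellTiter-Glo luminescence, multiplexed with the beta-lactamase reporter measurement.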

Test [12] is described as follows: qHTS assay to identify small molecule agonists of H2AX (AID 1224845; active = well fitted activation curve with a large enough effect in the signal ratio in the repeat runs, not every such curve was filed as active; the % refers to the signal ratio). The gist of the method: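 Phospho-H2AX Ser139 measured by HTRF (ex 320 nm; em 665 and 620 nm) after 24 hr antibody incubation. Compounds, 15 concentrations, 0.76% DMSO, were applied to CHO-K1 cells for 3hr at 37C before lysis.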
Test [13] can be described thus: qHTS assay to identify small molecule agonists of the hypoxia (HIF-1) signaling pathway (AID 1224846; active = well fitted activation curve with a large enough effect in the signal ratio in the repeat runs, not every such curve was filed as active; the % refers to the signal ratio). The gist of the method: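 ME-180 HRE-bla reporter cells; compounds in DMSO, 17 h at 37C; read-out beta-lactamase via CCF4-AM FRET.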
The target in test [14] is Nuclear receptor subfamily 1 group I member 3 (Homo sapiens) (UniProt Q14994). The experiment in a line: qHTS assay to identify small molecule antagonists of the constitutive androstane receptor (CAR) signaling pathway (AID 1224838). Note: nearly all actives have a fitted effect of over 40% in size. Note: potency is the fitted concentration of half-maximal effect. The gist of the method:
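Inhibition of CITCO-driven (50 nM final) CYP2B6 reporter expression is measured in HepG2 cells stably carrying hCAR. Fifteen compound concentrations are applied for 24 h at 37 C, followed by luciferase luminescence.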

For test [15] the target is unchanged. Briefly: qHTS assay to identify small molecule agonists of the constitutive androstane receptor (CAR) signaling pathway (AID 1224839). Note: series mostly up to about 92 µM; nearly all actives have a fitted effect of over 15% in size. In a few lines:
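Double-stable HepG2 cells (hCAR, CYP2B6-2.2kb) seeded 4 h before compound addition. Exposure 24 h with 0.75 uM PK11195 final. Luciferase detected by ONE-Glo.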

Test [16] in a line: qHTS assay to identify small molecule antagonists of the estrogen related receptor signaling pathway with the pleiotropic PPARgamma coactivator (PGC) from Tox21 10K library (AID 1224841; call rule not given here; note: actives are mostly falling curves and most rising ones were filed inactive; nearly all actives have a fitted effect of over 50% in size; note: potency is the fitted concentration of half-maximal effect). The gist of the method:
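One-Glo luminescence, measured after half an hour at room temperature, quantified reporter output of PGC/ERR cells. These had been plated at 2,000 per well, incubated 6 h, dosed with compounds in DMSO, then kept 18 h at 37 C.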

The nature of test [17]: qHTS assay to identify small molecule agonists of the estrogen related receptor signaling pathway with the pleiotropic PPARgamma coactivator (PGC) from Tox21 10K library (AID 1224842). Note: nearly all actives have a fitted effect of over 15% in size. In a few lines: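 Luminescence from One-Glo (30 min, room temperature) measured after PGC/ERR cells had 18 h at 37 C with pinned compound (23 nL in DMSO). Cells had been seeded at 2,000 per well and pre-incubated 6 h.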

SMILES strings stand for the structures. Values joined by “and” are separate entries in the source; they are usually repeats but may differ in a detail not shown here. Equal values may be shown once. Results filed as inconclusive are left out. A structure can be active in one record and inactive in another. Active and inactive are the calls of the source. Unless noted, calls come from the whole dose curve; as a rule, active = well fitted curve in the direction sought with a large enough effect in the repeat runs; inconclusive = weak or mixed curves; inactive = no such curve, though single readings can be large; an effect the other way counts as inactive or inconclusive.

Luciferin 4-monooxygenase (Photinus pyralis), sequence (P08659 whole entry, looked up): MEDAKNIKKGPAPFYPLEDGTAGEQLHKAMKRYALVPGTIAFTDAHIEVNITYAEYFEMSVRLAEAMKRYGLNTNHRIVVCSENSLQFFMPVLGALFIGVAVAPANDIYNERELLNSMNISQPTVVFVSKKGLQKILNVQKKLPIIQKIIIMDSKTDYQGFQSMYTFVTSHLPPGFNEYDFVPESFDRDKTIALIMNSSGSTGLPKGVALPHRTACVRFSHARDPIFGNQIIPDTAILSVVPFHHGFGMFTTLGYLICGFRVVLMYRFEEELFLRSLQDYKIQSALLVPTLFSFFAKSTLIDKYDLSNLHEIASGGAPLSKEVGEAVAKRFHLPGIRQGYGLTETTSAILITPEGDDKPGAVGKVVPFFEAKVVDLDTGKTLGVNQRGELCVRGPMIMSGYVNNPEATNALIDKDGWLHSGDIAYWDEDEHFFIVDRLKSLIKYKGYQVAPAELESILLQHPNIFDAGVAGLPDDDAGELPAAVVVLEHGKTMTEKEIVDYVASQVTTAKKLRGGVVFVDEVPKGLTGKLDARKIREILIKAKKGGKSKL
Nuclear receptor subfamily 1 group I member 3 (Homo sapiens), sequence (Q14994 whole entry, looked up): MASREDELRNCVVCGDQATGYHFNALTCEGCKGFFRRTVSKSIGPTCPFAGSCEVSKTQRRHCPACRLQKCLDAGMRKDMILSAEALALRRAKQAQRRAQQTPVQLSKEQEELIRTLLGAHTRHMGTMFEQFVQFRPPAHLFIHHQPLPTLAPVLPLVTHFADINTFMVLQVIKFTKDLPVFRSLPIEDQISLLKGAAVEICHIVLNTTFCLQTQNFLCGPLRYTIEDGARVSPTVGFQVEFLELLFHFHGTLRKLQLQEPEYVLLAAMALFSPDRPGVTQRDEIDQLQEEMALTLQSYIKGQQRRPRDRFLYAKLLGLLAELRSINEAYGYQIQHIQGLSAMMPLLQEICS

Regarding `CC(=O)CC(=O)Nc1ccccc1`, the Potency result in test [1], in test [2], in [4], in test [5], in test [6] and in test [7] was “inactive” throughout. Besides, the Potency entry in test [8], in [9], in test [11] and in [12] was “inactive” throughout. Further, the call in test [3] and in [13] was inactive. Moreover, in [10], the Potency is 19.3 µM (active) and inactive.

As to `C[Si](O[Si](C)(C)C)O[Si](C)(C)C`, the Potency result in test [1], in test [2], in test [5], in test [6], in test [7] and in test [8] was “inactive” each time. Besides, the Potency entry in test [14], in test [15], in [9], in test [10], in test [11] and in test [12] was “inactive” in each case. The result in [3] and in test [13] was inactive.

Turning to `O=P(OC(CCl)CCl)(OC(CCl)CCl)OC(CCl)CCl`, the Potency entry in [1], in test [2], in test [4], in [6], in [7] and in test [8] was “inactive” throughout. Besides, the Potency result in [9] is “inactive”. The call in test [3], in test [17] and in [13] was inactive. Further, the Potency in test [16] is 54.2 µM (active) and 54.5 µM (active).

On to `Cc1occc(=O)c1O`, for which the Potency result in test [1] was “inactive and 12.9 µM (active)”; in test [14] it was “inactive and 50.9 µM (active)”. Also, the Potency result in test [2], in [5], in test [6], in test [7], in [8] and in test [15] was “inactive” each time. Moreover, the Potency entry in test [9], in test [10], in test [11] and in test [12] was “inactive” each time. Moreover, the call in [3] and in test [13] was inactive.

As for `CCCCCCCCC/C=C/CC1CC(=O)OC1=O` (stereo not given), the Potency result in [1], in [2], in [5], in [7], in test [8] and in test [14] was “inactive” in each case. The Potency entry in test [15], in test [9], in [10], in test [11] and in test [12] was “inactive” in each case. Besides, the compound was called inactive in [3] and in test [13]. For the same compound, in test [6], the Potency was 71.3 µM (active).

As for `C[C@H]1C[C@@H]2[C@H]([C@@H](O)C[C@@]3(C)[C@H]2CC[C@]3(O)C(=O)CO)[C@@]2(C)C=CC(=O)C=C12`, the Potency entry in test [1], in test [2], in test [4], in [5], in test [6] and in test [7] was “inactive” in each case. Further, the Potency entry in test [8], in [9], in test [16], in test [11] and in test [12] was “inactive” each time. Besides, the outcome in [3] and in test [17] was inactive.

On to `CC(C)(N)CO`, for which the Potency result in test [1], in test [2], in test [5], in test [6], in test [7] and in [8] was “inactive” each time. The Potency entry in test [14], in test [15], in test [9], in test [16], in test [10] and in test [11] was “inactive” throughout. Also, in [12], the Potency result was “inactive”. In addition, the compound was classed as inactive in test [3], in [17] and in test [13].

`O=C(O)c1cc(C(=O)O)cc(S(=O)(=O)O)c1`: the Potency entry in test [1], in test [2], in [4], in [5], in test [6] and in test [7] was “inactive” each time. In addition, the Potency entry in test [8], in [9], in test [10], in [11] and in [12] was “inactive” each time. Besides, the outcome in [3] and in [13] was inactive.

Take `O=S1(=O)CC=CC1`: the Potency entry in test [1], in [2], in test [4], in test [5], in test [6] and in [7] was “inactive” in each case. Further, the Potency result in test [8], in [9], in [10], in test [11] and in [12] was “inactive” in each case. Also, the call in [3] and in test [13] was inactive.

As for `CC(C)c1ccc(S(=O)(=O)O)cc1`, the Potency entry in test [1], in test [2], in [5], in [6], in test [7] and in test [8] was “inactive” in each case. Moreover, the Potency result in test [14], in test [15], in [9], in [10], in test [11] and in test [12] was “inactive” each time. The result in test [3] and in test [13] was inactive.

The values are drawn from PubChem BioAssay (Tox21).
